Experimental findings from PubChem BioAssay (Tox21) are described below.

The structures appear in SMILES notation. Values joined by “and” are separate entries in the source; they are usually repeats but may differ in a detail not shown here. Equal entries are not always repeated. Unmarked numbers belong to inactive results. Results filed as inconclusive are left out. Active and inactive are the calls of the source. Unless noted, calls come from the whole dose curve; as a rule, active = well fitted curve in the direction sought with a large enough effect in the repeat runs; inconclusive = weak or mixed curves; inactive = no such curve, though single readings can be large; an effect the other way counts as inactive or inconclusive.

The nature of test [1]: qHTS assay to test for compound auto fluorescence at 535 nm (green) in HEK293 cells (AID 720680). For orientation: In qHTS, concentration-response curves come from the screen itself.
Test [2] can be described thus: qHTS assay to test for compound auto fluorescence at 460 nm (blue) in HEK293 cell free culture (AID 720681). In short, it runs like this: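 Test compounds were pinned into cell-free culture medium (DMEM with 10% FBS) and fluorescence was read directly at Ex/Em 405/460 nm. Signals were expressed as fluorescence equivalents of triamterene, with DMSO vehicle as control.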

Test [3] in a line: qHTS assay to test for compound auto fluorescence at 535 nm (green) in HEK293 cell free culture (AID 720682). In outline: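 Steps: dispense DMEM/10% FBS into empty wells; pin in compound or DMSO; measure fluorescence at 485/535 nm. Values are fluorescein equivalents.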
Test [4] in a line: qHTS assay to test for compound auto fluorescence at 590 nm (red) in HEK293 cell free culture (AID 720683). In short, it runs like this:
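Tox21 10K library compounds were pinned into cell-free DMEM with 10% FBS and fluorescence was read at excitation 540 nm. Activity is expressed as Rose Bengal sodium equivalency.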

Test [5] is described as follows: qHTS assay to test for compound auto fluorescence at 590 nm (red) in HepG2 cell free culture (AID 720684). In short, it runs like this: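 Measured in medium alone (MEM containing 10% FBS) following pintool addition of compound; emission at 590 nm with 540 nm excitation, referenced to Rose Bengal sodium.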
Test [6] is described as follows: qHTS assay to test for compound auto fluorescence at 460 nm (blue) in HepG2 cell free culture (AID 720685). In short, it runs like this:
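Compound (23 nL) or DMSO pinned into cell-free MEM with 10% FBS; blue fluorescence read at 405/460 nm excitation/emission, expressed as auto-fluorescence equivalency to triamterene.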

Test [7] can be described thus: qHTS assay to test for compound auto fluorescence at 535 nm (green) in HepG2 cell free culture (AID 720686).
A short description of test [8]: qHTS assay to test for compound auto fluorescence at 460 nm (blue) in HepG2 cells (AID 720687). In short, it runs like this:
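Cells (2,000/well in MEM with 10% FBS) attached overnight at 37 C, then were exposed to compound or DMSO for 1 hr at 37 C, 5% CO2. Fluorescence read at Ex/Em 405/460 nm, expressed as triamterene-equivalent signal.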

The nature of test [9]: qHTS assay to identify small molecule antagonists of the glucocorticoid receptor (GR) signaling pathway - cell viability counter screen (AID 720693). Note: nearly all actives have a fitted effect of over 55% in size.
Test [10] is described as follows: qHTS assay for identifying genotoxic compounds that show differential cytotoxicity against isogenic chicken DT40 cell lines with known DNA damage response pathways - wild type cell line (AID 743012). Note: nearly all actives have a fitted effect of over 60% in size. Note: potency is the fitted concentration of half-maximal effect. In outline:
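Using parental DT40 (300 cells/well), compounds delivered in DMSO incubate 40 h at 37 C/5% CO2. CellTiter-Glo reagent then stands 30 min at room temperature, and luminescence gives cell viability.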

Test [11] in a line: qHTS assay for identifying genotoxic compounds that show differential cytotoxicity against isogenic chicken DT40 cell lines with known DNA damage response pathways - Rev3 mutant cell line (AID 743014). Note: nearly all actives have a fitted effect of over 55% in size. Note: potency is the fitted concentration of half-maximal effect.
Test [12] is described as follows: qHTS assay for identifying genotoxic compounds that show differential cytotoxicity against isogenic chicken DT40 cell lines with known DNA damage response pathways - Rad54/Ku70 mutant cell line (AID 743015). Note: nearly all actives have a fitted effect of over 60% in size. Note: potency is the fitted concentration of half-maximal effect.
Test [13] in a line: qHTS assay to identify small molecule antagonists of the androgen receptor (AR) signaling pathway using the MDA cell line - cell viability counter screen (AID 743041; note: nearly all actives have a fitted effect of over 45% in size). In short, it runs like this:
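Viability counter screen run alongside the AR antagonist reporter: cells seeded 5 h before compound, R1881 added, 16 h incubation at 37C without CO2, fluorescent CellTiter-Fluor signal quantified.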

The nature of test [14]: qHTS assay to identify small molecule antagonists of the androgen receptor (AR) signaling pathway - cell viability counter screen (AID 743033; note: nearly all actives have a fitted effect of over 45% in size).
Test [15] in a line: qHTS assay to identify small molecule antagonists of the thyroid receptor (TR) signaling pathway - cell viability counter screen (AID 743064). Note: nearly all actives have a fitted effect of over 50% in size. Note: potency is the fitted concentration of half-maximal effect. In short, it runs like this: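 Plate GH3.TRE-Luc cells; incubate 4 h at 37 °C; add compound, then T3 to 1 nM final; incubate 23.5 h; add CellTiter-Fluor; incubate 30 min at 37 °C, 5% CO2; read fluorescence.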
Test [16] addresses Glucocorticoid receptor (Homo sapiens) (UniProt P04150). Briefly: qHTS assay to identify small molecule antagonists of the glucocorticoid receptor (GR) signaling pathway (AID 720692; active = well fitted inhibition curve with a large enough effect in the signal ratio in the repeat runs, not every such curve was filed as active; the % refers to the signal ratio). In short, it runs like this: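 Dexamethasone (5 nM final) stimulated a stably integrated GRE-beta-lactamase reporter in HeLa cells during 18 h co-incubation with compounds; signal was quantified as fluorescence intensity of B/G FRET substrate after 2 h.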

The target in test [17] is Androgen receptor (Homo sapiens) (UniProt P10275). Briefly: qHTS assay to identify small molecule agonists of the androgen receptor (AR) signaling pathway using the MDA cell line (AID 743040; note: nearly all actives have a fitted effect of over 20% in size; note: potency is the fitted concentration of half-maximal effect). In short, it runs like this: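 Luminescence from ONE-Glo, read after 30 min at room temperature, reflects MMTV-driven luciferase in MDA-kb2 cells (AR- and GR-responsive). Treatment lasted 16 h at 37C, 0% CO2.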
Chain of Androgen receptor (Homo sapiens) (P10275 whole entry, looked up): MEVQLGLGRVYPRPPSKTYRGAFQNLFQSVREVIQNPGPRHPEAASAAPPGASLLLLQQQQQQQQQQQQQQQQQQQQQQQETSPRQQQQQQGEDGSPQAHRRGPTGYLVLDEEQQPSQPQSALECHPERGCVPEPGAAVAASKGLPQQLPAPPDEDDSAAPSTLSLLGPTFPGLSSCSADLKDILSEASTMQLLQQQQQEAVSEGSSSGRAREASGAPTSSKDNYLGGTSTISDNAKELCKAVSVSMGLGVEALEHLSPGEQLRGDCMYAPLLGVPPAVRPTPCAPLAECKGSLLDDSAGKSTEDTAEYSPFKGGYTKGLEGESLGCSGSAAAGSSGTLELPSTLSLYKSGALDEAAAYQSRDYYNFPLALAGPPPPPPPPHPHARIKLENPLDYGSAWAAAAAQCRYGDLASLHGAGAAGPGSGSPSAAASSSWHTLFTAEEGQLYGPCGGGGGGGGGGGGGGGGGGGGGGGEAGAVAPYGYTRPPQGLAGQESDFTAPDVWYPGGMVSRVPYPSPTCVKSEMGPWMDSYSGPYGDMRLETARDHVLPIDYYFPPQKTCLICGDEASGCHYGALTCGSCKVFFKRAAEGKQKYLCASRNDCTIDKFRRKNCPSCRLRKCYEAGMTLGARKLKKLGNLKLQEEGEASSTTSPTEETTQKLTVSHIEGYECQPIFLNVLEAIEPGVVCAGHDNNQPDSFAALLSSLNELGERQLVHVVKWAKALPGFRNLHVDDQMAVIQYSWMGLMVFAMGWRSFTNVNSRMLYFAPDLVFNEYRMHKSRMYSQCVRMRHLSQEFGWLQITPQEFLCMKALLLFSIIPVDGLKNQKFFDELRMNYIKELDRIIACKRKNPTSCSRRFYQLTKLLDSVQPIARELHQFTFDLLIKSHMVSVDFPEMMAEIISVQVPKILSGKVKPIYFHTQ

The target is the same in test [18]. Description: qHTS assay to identify small molecule antagonists of the androgen receptor (AR) signaling pathway using the MDA cell line (AID 743042; note: nearly all actives have a fitted effect of over 55% in size). In short, it runs like this:
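MDA-kb2 cells (human breast carcinoma, stably carrying an MMTV-luciferase reporter responsive to AR and GR) were plated at 3,000 cells/well and preincubated 5 hr at 37C, then given compound plus R1881 agonist for 16 h. ONE-Glo luminescence was read.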
% is set by controls: 0 for no effect and ±100 for the full control effect.

Chain of Glucocorticoid receptor (Homo sapiens) (P04150 whole entry, looked up): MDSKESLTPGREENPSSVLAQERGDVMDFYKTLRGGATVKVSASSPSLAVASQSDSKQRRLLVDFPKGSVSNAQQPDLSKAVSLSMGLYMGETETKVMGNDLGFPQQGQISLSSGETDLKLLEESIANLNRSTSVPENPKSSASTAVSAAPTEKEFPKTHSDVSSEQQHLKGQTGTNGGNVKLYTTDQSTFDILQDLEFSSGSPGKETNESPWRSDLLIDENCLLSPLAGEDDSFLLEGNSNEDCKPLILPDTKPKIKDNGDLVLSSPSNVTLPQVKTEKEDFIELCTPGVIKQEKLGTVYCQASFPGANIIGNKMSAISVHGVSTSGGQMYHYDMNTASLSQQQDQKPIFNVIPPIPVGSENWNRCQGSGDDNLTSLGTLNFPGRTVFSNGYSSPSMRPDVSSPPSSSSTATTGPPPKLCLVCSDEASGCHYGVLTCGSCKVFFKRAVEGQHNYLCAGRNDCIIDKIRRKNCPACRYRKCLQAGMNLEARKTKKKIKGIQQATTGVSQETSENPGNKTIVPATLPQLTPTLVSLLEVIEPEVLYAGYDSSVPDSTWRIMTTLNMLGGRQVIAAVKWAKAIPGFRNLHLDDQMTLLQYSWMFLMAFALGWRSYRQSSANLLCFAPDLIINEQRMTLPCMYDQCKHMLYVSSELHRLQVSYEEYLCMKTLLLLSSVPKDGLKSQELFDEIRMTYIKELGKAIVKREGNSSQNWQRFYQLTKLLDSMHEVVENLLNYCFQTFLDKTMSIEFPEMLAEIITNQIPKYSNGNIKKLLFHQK

Turning to `CNCCC(Oc1ccccc1OC)c1ccccc1` (stereo unspecified), the compound was classed as inactive in test [1], in [2], in test [3], in test [4], in test [5] and in test [6]. Moreover, the call in test [7], in test [8] and in [9] was inactive. Further, the Potency in test [10] was 26.6 µM (active). For the same compound, the Potency result in test [11], in [12] and in [13] was “inactive” in each case.

Take `CCOC(=O)[C@H](CCc1ccccc1)N[C@@H](C)C(=O)N1Cc2cc(OC)c(OC)cc2C[C@H]1C(=O)O`: the outcome in [1], in test [2], in test [3], in test [4], in test [5] and in test [6] was inactive. The compound was classed as inactive in test [7], in [8], in [9] and in test [14]. The Potency entry in test [10], in [11], in test [12], in [13] and in test [15] was “inactive” in each case.

As for `CCc1cc(Cl)c(OC)c(C(=O)NC[C@@H]2CCCN2CC)c1O`, the compound was classed as inactive in test [1], in test [2], in test [3], in test [4], in test [5] and in test [6]. The compound was classed as inactive in test [7], in test [8] and in [9]. Further, in [16], the Potency entry is “inactive”. In addition, the Potency in test [10] is 5.96 µM (active) and 8.04 µM (active) and 6.68 µM (active); in test [11] it was 7.5 µM (active) and 9.02 µM (active) and 9.44 µM (active); in test [12], 11.9 µM (active) and 10.1 µM (active); in test [15] it was 23.7 µM (active) and 7.5 µM (active).

As to `CCOc1ccc2nc(N)sc2c1`, the compound was called inactive in test [1], in test [2], in test [3], in test [4], in test [5] and in test [6]. Further, the result in test [7], in [8] and in [14] was inactive. For the same compound, the Potency entry in test [16], in test [10], in [13] and in test [15] was “inactive” in each case.

As to `ICCc1ccccc1`, the outcome in test [1], in test [2], in [3], in test [4], in test [5] and in test [6] was inactive. Further, the compound was called inactive in test [7], in [8], in [9] and in [14]. The Potency result in [13] and in [15] was “inactive” throughout.

As to `OCc1c2ccccc2cc2ccccc12`, the outcome in test [1], in test [2], in test [3], in [4], in test [5] and in test [6] was inactive. In addition, the call in [7], in test [8], in test [9] and in test [14] was inactive. The Potency entry in test [13] and in [15] was “inactive” throughout.

As for `O=C(CC(=O)C(F)(F)F)c1ccccc1`, the outcome in test [1], in test [2], in test [3], in test [4], in [5] and in test [6] was inactive. The compound was classed as inactive in test [7], in test [8], in test [9] and in [14]. Moreover, the Potency result in test [10] and in [13] was “inactive” throughout.

With `Clc1cccc(-c2cc(Cl)cc(Cl)c2)c1`, the compound was called inactive in test [1], in [2], in [3], in test [4], in test [5] and in [6]. For the same compound, the result in test [7], in [8] and in [9] was inactive. Further, the Potency result in [10], in test [11], in [12] and in test [15] was “inactive” each time.

Turning to `CC(=O)N[C@@H](CC(C)C)C(=O)O`, the compound was called inactive in [1], in test [2], in test [3], in test [4], in test [5] and in test [6]. The outcome in [7], in test [8], in test [9] and in test [14] was inactive. Also, the Potency result in test [10], in [12] and in [13] was “inactive” throughout.

As for `CCCCCOc1ccc(C2SC(=O)NC2=O)cc1OCC` (stereo unspecified), the compound was classed as inactive in test [1], in test [2], in [3], in test [4], in [5] and in test [6]. Also, the compound was classed as inactive in test [7], in [8], in test [9], in test [14] and in test [18]. For the same compound, the Potency entry in [10], in test [12], in test [17], in test [13] and in test [15] was “inactive” each time.

As for `CC(C)=CCC[C@](C)(O)[C@@H]1CC=C(C)CC1`, the compound was called inactive in test [1], in test [2], in test [3], in test [4], in test [5] and in test [6]. The outcome in [7], in test [8], in test [9] and in [14] was inactive. The Potency entry in test [11], in test [12], in test [13] and in test [15] was “inactive” each time.

With `CCC1(C)NC(=O)NC1=O` (stereo unspecified), the call in [1], in [2], in test [3], in test [4], in test [5] and in [6] was inactive. Further, the outcome in test [7], in test [8], in test [9] and in test [14] was inactive. Also, the Potency result in test [10], in test [11], in [12], in test [13] and in test [15] was “inactive” in each case.

With `CCCCc1ccc2nc(NC(=O)OC)[nH]c2c1`, the fluorescence, % of fluorescein in test [1] was -0.231% [at 18.6 µM]. The fluorescence, % of fluorescent control in [2] was -0.0022% [at 18.6 µM]; in test [4], 0.113% [at 18.6 µM]; in test [6] it was -0.0558% [at 18.6 µM]; in [8] it was -0.0106% [at 18.6 µM]. The activity change in test [3] is 0.0865% [at 18.6 µM]. Further, in [5], the fluorescence, % of Rose Bengal is 0.0227% [at 18.6 µM]. Besides, the fluorescence, % of fluorescein control in [7] is -0.0094% [at 18.6 µM]. The compound was classed as inactive in test [9] and in test [18]. For the same compound, the Potency was 0.0569 µM (active) in [10]; 80.4 nM (active) in test [11]; 114 nM (active) in [12]; 5070 nM (active) in test [17]; 114 nM (active) in [15]. Moreover, in test [13], the Potency entry was “inactive”.

For the compound `C=CCCC=C`, the call in test [1], in [2], in test [3], in [4], in [5] and in test [6] was inactive. Moreover, the call in test [7], in test [8], in test [9] and in [14] was inactive. Further, the Potency result in [10], in test [11], in [12], in test [13] and in test [15] was “inactive” each time.

On to `CCCCCCCCCCCCCCCCOP(=O)([O-])OCC[N+](C)(C)C`, for which the outcome in [1], in [2], in test [3], in test [4], in test [5] and in test [6] was inactive. Besides, the outcome in test [7], in test [8] and in test [9] was inactive. Further, the Potency result in [10], in [11], in test [12] and in [13] was “inactive” throughout.
